# Hit rate of the full screen: of about 360,000 compounds, about 6,200 (1.7%) were called active. For the sample, actives were picked, then their nearest neighbours and some compounds at random. Unmarked numbers belong to inactive results.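 Rule for the calls: active = inhibition of at least 50% at 20 µM; inactive = the rest.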
# Experiment: Peg3 promoter-driven luciferase inhibitors, primary screen, cell-based, HeLa, luciferase luminescence (AID 588405)
# Conditions: HeLa PEG-Prom luciferase reporter, overnight, at 20 µM, hits give high values
row,Structure (SMILES),inhibition
1,COC(=O)Cc1[nH]n(-c2nc3ccccc3s2)c(=O)c1C(C)=Nc1ccc(OC)cc1,89.1% (active)
2,CC(C)CN1CCC1(C)C(=O)Nc1ccc(OC(F)F)cc1 (stereo not given),3.35%
3,CCCCn1c(N)c(N2CCOCC2)c(=O)n(CC(=O)NCCc2ccccc2)c1=O,2.61%
4,COc1cccc(CNC(=O)Cc2csc(Nc3nc(=S)[nH]c4ccccc34)n2)c1,29.3%
5,COc1ccc(OC)c(NC(=O)N[C@H](Cc2ccccc2)C(=O)NN)c1,9.08%
6,N#Cc1cccc(CN2CCC(=O)N([C@H](CO)c3ccccc3)CC2)c1,-12.2%
7,O=C(NCc1ccc2c(c1)OCO2)c1cc([N+](=O)[O-])ccc1N1CCOCC1,17.4%
8,CCOC(=O)c1ccc(-c2ccc3ncnc(N(C)Cc4sccc4C)c3c2)o1,31.1%
9,CC1(C(=O)NS(=O)(=O)c2ccc(C#N)cc2)CCN1C(=O)CC1CCCC1 (stereo not given),11.7%
10,CCCCNc1c(-c2ccc(OC)c(Sc3ccc(OC)cc3)c2)nc2ccc(Cl)cn12,-44%
11,CC1(C(=O)Nc2ccccc2Br)CCN1C(=O)CC1CC1 (stereo not given),3.67%
12,OC(CNCC1CCCO1)Cn1c2ccc(Br)cc2c2cc(Br)ccc21 (stereo not given),104% (active)
13,COc1ccc(N2C(=O)NC(NS(=O)(=O)c3ccc(Cl)cc3)(C(F)(F)F)C2=O)cc1 (stereo not given),10.8%
14,c1ccc(C[C@H]2CNCCN2CCC23CC4CC(CC(C4)C2)C3)cc1,96.8% (active)
15,C/C(=N\NC(=O)c1ccccc1F)c1ccccn1,-1.8%
16,O=C(c1snnc1-c1ccccc1)N1CCOCC1,11.7%
17,CCCC(O)(c1ccc(OC)cc1)C(CN(C)C)c1ccccc1 (stereo not given),7.67%
18,COc1cc(NC(=O)c2cc(-c3ccc(F)cc3OC(C)C)n[nH]2)cc(OC)c1OC,33.7%
19,COc1ccc(CC(N)c2csc(NC(=O)Nc3ccc(C(C)C)cc3)n2)cc1 (stereo not given),100% (active)
20,CC(C)(O)C#Cc1ccc(CNC[C@H]2O[C@@H](n3cnc4c(=O)[nH]c(N)nc43)[C@H](O)[C@@H]2O)s1,14.8%
21,Cc1ccc(NC(=O)N2CCC(C(=O)NCc3ccc(F)cc3)CC2)cc1,6.32%
22,COCc1c(C(=O)N/N=C\c2cccnc2)nnn1-c1nonc1N,10.8%
23,Cc1ccccc1S(=O)(=O)N1[C@@H](c2cccc(Cl)c2)C(C(=O)OC(C)(C)C)=CC[C@H]1c1ccc(Cl)cc1,0.82%

row,Structure (SMILES),inhibition
1,N#Cc1ccc(-c2ccc3nccn3c2)cc1,-24.7%
2,CN(Cc1ccc(F)cc1)C(=O)CN1C(=O)c2ccccc2S1(=O)=O,1.25%
3,CCCCCCCCCCOC(=O)Cn1c(COc2cccc(OC)c2)[n+](C)c2ccccc21,102% (active)
4,Cn1cncc1C#Cc1c(-c2ccsc2)sc2ccccc12,44.3%
5,COc1ccc2[nH]c(=O)c(CN(Cc3cccnc3)S(=O)(=O)c3ccccc3F)cc2c1,59.6% (active)
6,CCOC(=O)N(C)c1c(CC)nc2c(OCc3ccccc3C(=O)OC)cccn12,13.4%
7,O=C(NCc1cccnc1)c1cc(C2CCCN(C(=O)C3CCCCC3)C2)on1 (stereo not given),3.87%
8,CCCCc1ccc(S(=O)(=O)NC(=O)C2(C)CCN2C(=O)c2c(C)noc2C)cc1 (stereo not given),-14.9%
9,Cc1c(C(=O)Nc2cccc(Cl)c2)cn2c(nc3ccccc32)c1C#N,60.9% (active)
10,COc1cccc(-c2cc(NC(C)=O)c3ncc(-c4cccc(C(C)=O)c4)n3c2)c1,-9.41%
11,COc1cccc(-c2ccc3c(c2)N(Cc2ccccc2OC)C(=O)C(C)S3)c1 (stereo not given),-0.98%
12,S=C(NCCCc1cnc[nH]1)NCCCN(Cc1ccc(Cl)c(Cl)c1)c1ccc(Br)cn1,98.4% (active)
13,COc1ccc(-c2cc(C(=O)N(C)CC(=O)Nc3ccccc3Cl)c3ccccc3n2)cc1OC,43.6%
14,CCOC(=O)c1c(C)[nH]c(C)c1S(=O)(=O)NCCCc1ccco1,-7.04%
15,CCCCC(=O)N/N=C(\C)CC(=O)Nc1cc(Cl)ccc1OC,93.5% (active)
16,COc1ccc(CN(C)C(=O)c2cc(-c3ccc(C)cc3C)nc3ccccc23)c(OC)c1OC,75.3% (active)
17,COc1c(C)cc(C(=O)C2CCCN(S(=O)(=O)c3c(C)noc3C)C2)cc1C (stereo not given),34.8%
18,COc1ccc(-c2cc(NC=O)c3ncc(-c4ccccc4)n3c2)cc1OC,49.4%
19,CC(C#N)OC(=O)c1cccnc1SCC(=O)Nc1ccc2c(c1)OCO2 (stereo not given),-92%
20,Cc1ccc(CN2CC(N3CCC(Cc4ccccc4)CC3)CS2(=O)=O)cc1 (stereo not given),15.9%
21,O=C(CCl)Nc1cccc(CP(=O)(c2ccccc2)c2ccccc2)c1,22.4%
22,COC(=O)CC1=NN(c2ccccc2)C(=O)C1,5.53%
23,CC(=O)Nc1ccc(S(=O)(=O)N(C)c2nc3ccccc3nc2Cl)cc1,2.27%

row,Structure (SMILES),inhibition
1,COC(=O)CNC(c1ccccc1Cl)c1cc(Br)ccc1NC(=O)CCN1CCOCC1 (stereo not given),20.5%
2,CCOc1ccc(C(CCc2ccccc2)NC(=O)c2ccc(OC)c(OC)c2)cc1OCC (stereo not given),11.6%
3,CC1(C(=O)NS(=O)(=O)c2cccc(OC(F)F)c2)CCN1C(=O)COc1ccc(Cl)cc1 (stereo not given),-1.93%
4,CC1(C(=O)Nc2cccc3c2CCCC3)CCN1C(=O)C1(c2ccccc2)CC1 (stereo not given),11.5%
5,Cc1ccccc1C(CC(=O)c1cccs1)C(C#N)C#N (stereo not given),98.4% (active)
6,Cc1c(-c2ccccc2)nc(N)c(C#N)c1-c1cccs1,12.9%
7,CCN1CCCC1CNC(=O)c1ccc2c(c1)NC(=O)/C(=C\c1ccccc1F)S2 (stereo not given),56.9% (active)
8,Cc1ccc(-c2nn(-c3ccccc3)cc2/C=C2\SC(=S)N(CCCCCC(=O)O)C2=O)o1,-22.9%
9,O=c1c2ccccc2ncn1/N=C/c1ccccc1,-247%
10,Cc1ccc(OCC(=O)c2cc(C)n(Cc3ccco3)c2C)c([N+](=O)[O-])n1,55.6% (active)
11,O=C(Cc1ccc(NC(=O)C2CCCN(C(=O)CCc3ccccc3)C2)cc1)Nc1ccc(C(=O)N2CCOCC2)cc1 (stereo not given),-12.9%
12,CCOC(=O)N1CCC(NC(=O)c2ccc3nc(N4CCOCC4)sc3c2)CC1,16.9%
13,Cc1noc(C)c1COC(=O)Cn1c(C)nc2ccccc21,8.44%
14,COCCNC(=O)c1ccc(Cn2c(SCC(=O)NCC3CCCO3)nc3ccc(Br)cc3c2=O)cc1 (stereo not given),-11.8%
15,COc1ccc(S(=O)(=O)N(C)C[C@H]2Oc3c(NC(=O)Nc4ccc5c(c4)OCO5)cccc3C(=O)N([C@H](C)CO)C[C@@H]2C)cc1,-2.6%
16,CC(C)c1ccccc1OCC(O)CN(CC(O)COc1cccc2ccccc12)C(C)C (stereo not given),110% (active)
17,Cc1ccc(CS(=O)(=O)c2ncc(Cl)c(C(=O)Nc3nnc(C)s3)n2)cc1,98.9% (active)
18,CCOC(=O)C1=C(C)OC(N)=C(C#N)C1c1cncc(-c2ccc(F)cc2)c1 (stereo not given),101% (active)
19,S=C(NN=Cc1ccccn1)Nc1ccccn1,-79.6%
20,O=C(Nc1ccc(F)cc1)Nc1nnc([C@H]2C[C@H](O)[C@@H](CO)O2)s1,-5.07%
21,CCS(=O)(=O)N1CCC(C(=O)N2CCN(c3ccccc3)CC2)CC1,-2.59%
22,CSc1ccc(C(=O)C2CCCN(C(=O)c3ccc(C)nc3)C2)cc1 (stereo not given),1.04%
23,Nc1ccccc1SC(C[N+](=O)[O-])c1ccccc1 (stereo not given),63.5% (active)

row,Structure (SMILES),inhibition
1,CSC1=NCCN1C(=O)c1ccc(S(=O)(=O)N2CCOCC2)cc1,-13.6%
2,CCCNC(=O)c1cc(C2CCCCN2C(=O)OC)on1 (stereo not given),8.59%
3,CC(=O)N1CC(C)c2scc(C)[n+]2-c2ccccc21 (stereo not given),5.89%
4,COc1cncc(-c2cnc3sc(NCCc4ccccn4)nn23)c1,37.3%
5,Clc1ccccc1Nc1nc(NCc2cccs2)nc2ccsc12,7.17%
6,O=C(c1ccccc1)N1CCN(c2cc(-c3ccccc3)nc3cc(-c4cccc(Cl)c4)nn23)CC1,16.8%
7,CCCc1nc(N2CCN(C)CC2)c2sc(=S)n(-c3ccccc3)c2n1,30.8%
8,CC(=O)N(Cc1cc(=O)[nH]c2ccccc12)c1ccc(C)cc1C,23.2%
9,COCCNc1ncnc2c1ncn2[C@H]1CN(Cc2ccc(OC)cc2)C[C@@H](CO)O1,-12.7%
10,CCc1nc2c(OCCOc3ccccc3)cccn2c1N(C)C(=O)c1cccs1,30.3%
11,CC(=O)C12CC(C)=C(C)CC1CC1C3CCC4=CC(=O)CCC4(C)C3CCC12C (stereo not given),14%
12,CCc1nc2c(OCc3ccc(Cl)cc3Cl)cccn2c1N(C)C(=O)C(C)C,14.2%
13,OC[C@@H]1CN(Cc2ccc(F)cc2)C[C@H](n2cnc3c(NC4CCCC4)ncnc32)O1,12.2%
14,O=C(O)c1ccc(N/N=C/c2ccc3ncccc3c2)cc1,70.7% (active)
15,Cc1cccc(NC(=O)c2ccc([N+](=O)[O-])o2)c1,65.2% (active)
16,CCC(=O)N1CCCC1(C)C(=O)Nc1ccc2c(c1)CCN2C(C)=O (stereo not given),4.54%
17,O=S(=O)(c1ccccc1)N1CCc2ccccc21,5.92%
18,CC(C)(C)Cc1c(C2CCCCC2)nc2ccc(Br)cn12,16%
19,Cc1cc(Br)cn2c(Cc3ccsc3)c(-c3ccc(C#N)cc3)nc12,-3.22%
20,Cc1cc(Br)cn2c(Cc3cccc(F)c3)c(-c3cccc(Br)c3)nc12,33.6%
21,Cc1ccc(C)c(N2CCN(C(=O)CCCn3c(=O)c4cccn4c4cccnc43)CC2)c1,34.6%
